Experimental data as given in ChEMBL document CHEMBL1961873, “Compounds: GSK PKIS; Assays: Nanosyn kinase panel” (2012).

molecular target: Serine/threonine-protein kinase 10 (Homo sapiens) (UniProt O94804); settings: at 1 µM;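 note: reported value is the mean percent inhibition of LOK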
Sequence (O94804 whole entry, looked up): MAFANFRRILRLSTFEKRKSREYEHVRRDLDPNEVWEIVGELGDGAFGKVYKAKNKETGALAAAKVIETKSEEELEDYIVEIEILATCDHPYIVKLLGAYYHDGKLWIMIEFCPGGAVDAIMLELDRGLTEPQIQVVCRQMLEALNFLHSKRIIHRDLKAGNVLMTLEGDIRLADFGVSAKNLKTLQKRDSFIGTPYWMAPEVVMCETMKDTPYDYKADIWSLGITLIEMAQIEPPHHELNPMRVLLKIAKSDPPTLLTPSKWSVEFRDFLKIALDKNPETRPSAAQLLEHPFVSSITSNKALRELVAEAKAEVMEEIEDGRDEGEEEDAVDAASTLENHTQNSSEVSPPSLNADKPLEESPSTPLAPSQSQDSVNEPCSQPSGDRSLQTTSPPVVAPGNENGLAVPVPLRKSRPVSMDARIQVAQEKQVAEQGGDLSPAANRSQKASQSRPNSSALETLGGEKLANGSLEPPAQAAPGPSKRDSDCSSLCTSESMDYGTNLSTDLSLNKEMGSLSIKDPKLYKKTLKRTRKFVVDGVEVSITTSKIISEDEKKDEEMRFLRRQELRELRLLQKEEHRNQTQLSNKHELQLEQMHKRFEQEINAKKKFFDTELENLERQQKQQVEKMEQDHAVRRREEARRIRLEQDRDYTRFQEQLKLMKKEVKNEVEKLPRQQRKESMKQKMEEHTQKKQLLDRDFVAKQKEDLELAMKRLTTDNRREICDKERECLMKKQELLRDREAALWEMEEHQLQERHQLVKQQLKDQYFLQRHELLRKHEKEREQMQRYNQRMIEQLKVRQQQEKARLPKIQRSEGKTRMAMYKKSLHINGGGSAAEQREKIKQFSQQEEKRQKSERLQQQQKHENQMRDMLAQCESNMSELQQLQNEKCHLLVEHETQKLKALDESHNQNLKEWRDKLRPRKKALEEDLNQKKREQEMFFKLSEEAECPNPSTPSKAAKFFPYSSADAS

SMILES | inhibition [%]
Nc1nccc(-c2c(-c3ccc(F)cc3)nn3cc(C(F)(F)F)ccc23)n1 | 3.24
CN1CCN(C(=O)c2ccc(NC(=O)Nc3ccc(N(C)c4ccnc(Nc5ccc(CS(C)(=O)=O)cc5)n4)cc3)cc2)CC1 | 67.7
CCn1c(-c2nonc2N)nc2c(C#CC(C)(C)O)nc(OCCNC)cc21 | 8.89
COc1ccc(-c2nn3ncccc3c2-c2ccnc(Nc3cccc(C(F)(F)F)c3)n2)cc1 | 12.3
Cc1ccc(C(=O)NC2CC2)cc1-c1ccc2[nH]ncc2c1 | -1.42
Cc1ccc2c(c1)/C(=N/Nc1ccc(S(N)(=O)=O)cc1)C(=O)N2 | 3.53
FC(F)(F)c1ccc(-c2nn3ncccc3c2-c2ccnc(Nc3ccc4c(c3)OCCO4)n2)cc1 | 30.1
NS(=O)(=O)c1ccc(Nc2cc(-c3cccc(O)c3)n[nH]2)cc1 | 8.5
Cc1cc(O)cc(C)c1/C=C/c1cncc(C(=O)N(C)C)c1 | 7.88
COc1cc(Nc2nccc(-c3cnn4ncccc34)n2)cc(OC)c1 | 27.3
COc1cccc(-n2ncc3c(N/N=C/c4ccc(C)cc4)ncnc32)c1 | 10.9
[O-][S+]1CCN(Cc2ccc(-c3ccc4ncnc(Nc5ccc(OCc6ccccc6)c(Cl)c5)c4c3)o2)CC1 | 12.3
COc1ccc2ncnc(Nc3ccc(OCc4ccccc4)cc3)c2c1 | 9.23
CN(C)C(=O)O[C@H]1CN[C@H](C#Cc2cc3ncnc(Nc4ccc(OCc5cccc(F)c5)c(Cl)c4)c3s2)C1 | 8.61
NS(=O)(=O)c1ccc(NC=C2C(=O)Nc3ccc4ncsc4c32)cc1 | 26.9
CS(=O)(=O)CCNCc1nc(-c2ccc3ncnc(Nc4ccc(OCc5cccc(C(F)(F)F)c5)cc4)c3c2)cs1 | 10
CCS(=O)(=O)c1ccc(OC)c(Nc2nccc(N(C)c3ccc4c(C)n[nH]c4c3)n2)c1 | 83

SMILES | inhibition [%]
Nc1nccc(-c2c(-c3ccc(F)cc3)ncn2CCCN2CCOCC2)n1 | 7.74
COC(=O)c1ccc2c(c1)C(=Cc1cc(Br)c(O)c(Br)c1)C(=O)N2 | 10.6
COc1cc2ncnc(Nc3ccc4c(cnn4Cc4ccccc4)c3)c2cc1OC | 14.2
O=S(=O)(CCOCc1ccc(-c2ccc3ncnc(Nc4ccc(OCc5cccc(F)c5)c(Cl)c4)c3c2)o1)c1ccccc1 | 5.21
NC(=O)c1sc(-n2cnc3ccccc32)cc1OCc1ccccc1Br | 60.6
NS(=O)(=O)c1cccc(-c2cc3ccncc3cc2OCc2ccccc2)c1 | 10.8
Cc1cc(Cl)cc2c1NC(=O)C2=NNc1ccc(S(N)(=O)=O)cc1 | 7.34
Oc1cccc(-c2nc(-c3ccccc3)[nH]c2-c2ccncc2)c1 | 16.6
COC(=O)Nc1nc2cc(Oc3ccc(NC(=O)Nc4cccc(Br)c4)cc3)ccc2[nH]1 | 34.2
Nc1nccc(C#Cc2cncnc2Nc2ccc(OCc3cccc(F)c3)c(Cl)c2)n1 | 11.4
O=C1Nc2ccc(-c3cccnc3)cc2C1=Cc1cc(Br)c(O)c(Br)c1 | 3.51
Nc1ccc(C#Cc2cncnc2Nc2ccc(OCc3cccc(F)c3)c(Cl)c2)cc1 | 6.55
NS(=O)(=O)c1cccc(Nc2cc(-c3ccc(F)cc3)n[nH]2)c1 | 16.5
CCS(=O)(=O)c1ccc(OC)c(Nc2ncc(-c3cccc(OC)c3)o2)c1 | 8.64
CCn1c(-c2nonc2N)nc2ccc(F)cc21 | 13.5
O=C1Nc2ccccc2/C1=C/Nc1ccc2[nH]c(=O)[nH]c2c1 | 17
CS(=O)(=O)Nc1cccc(-c2ccc3c(NC(=O)C4CC4)n[nH]c3c2)c1 | 10.2

molecular target: T1, Mitogen-activated protein kinase kinase kinase kinase 2 (Homo sapiens) (UniProt Q12851); settings: at 0.1 µM;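 note: values given as mean percent inhibition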
T1 sequence (whole entry): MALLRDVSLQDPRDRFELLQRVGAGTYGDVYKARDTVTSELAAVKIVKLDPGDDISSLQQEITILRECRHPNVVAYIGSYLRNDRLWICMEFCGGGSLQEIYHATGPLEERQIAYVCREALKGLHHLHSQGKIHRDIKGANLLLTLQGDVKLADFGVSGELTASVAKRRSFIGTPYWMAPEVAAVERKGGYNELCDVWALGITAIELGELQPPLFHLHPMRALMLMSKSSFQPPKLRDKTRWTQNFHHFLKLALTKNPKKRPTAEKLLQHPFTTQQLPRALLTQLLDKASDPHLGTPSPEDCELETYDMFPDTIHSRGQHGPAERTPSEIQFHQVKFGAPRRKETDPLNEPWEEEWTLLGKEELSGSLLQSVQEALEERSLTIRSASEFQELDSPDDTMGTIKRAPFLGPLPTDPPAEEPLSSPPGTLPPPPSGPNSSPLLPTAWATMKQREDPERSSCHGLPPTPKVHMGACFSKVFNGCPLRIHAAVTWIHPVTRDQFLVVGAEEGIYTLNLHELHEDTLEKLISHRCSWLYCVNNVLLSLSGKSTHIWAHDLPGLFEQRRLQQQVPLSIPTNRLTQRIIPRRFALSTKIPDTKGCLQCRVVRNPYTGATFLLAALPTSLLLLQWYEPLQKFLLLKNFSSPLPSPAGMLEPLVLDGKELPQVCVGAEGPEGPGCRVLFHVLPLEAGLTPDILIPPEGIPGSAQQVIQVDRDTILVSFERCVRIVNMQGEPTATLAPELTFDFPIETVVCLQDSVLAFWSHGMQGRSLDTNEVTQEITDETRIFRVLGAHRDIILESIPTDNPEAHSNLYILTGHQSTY

SMILES | inhibition [%]
Nc1nccc(-c2c(-c3ccc(F)cc3)nn3cc(C(F)(F)F)ccc23)n1 | 2.23
CN1CCN(C(=O)c2ccc(NC(=O)Nc3ccc(N(C)c4ccnc(Nc5ccc(CS(C)(=O)=O)cc5)n4)cc3)cc2)CC1 | 4.67
CCn1c(-c2nonc2N)nc2c(C#CC(C)(C)O)nc(OCCNC)cc21 | 0.49
COc1ccc(-c2nn3ncccc3c2-c2ccnc(Nc3cccc(C(F)(F)F)c3)n2)cc1 | 2.11
Cc1ccc(C(=O)NC2CC2)cc1-c1ccc2[nH]ncc2c1 | -1.74
Cc1ccc2c(c1)/C(=N/Nc1ccc(S(N)(=O)=O)cc1)C(=O)N2 | 1.01
FC(F)(F)c1ccc(-c2nn3ncccc3c2-c2ccnc(Nc3ccc4c(c3)OCCO4)n2)cc1 | 6.41
NS(=O)(=O)c1ccc(Nc2cc(-c3cccc(O)c3)n[nH]2)cc1 | 2.13
Cc1cc(O)cc(C)c1/C=C/c1cncc(C(=O)N(C)C)c1 | 2.39
COc1cc(Nc2nccc(-c3cnn4ncccc34)n2)cc(OC)c1 | 28.5
COc1cccc(-n2ncc3c(N/N=C/c4ccc(C)cc4)ncnc32)c1 | 0.91
[O-][S+]1CCN(Cc2ccc(-c3ccc4ncnc(Nc5ccc(OCc6ccccc6)c(Cl)c5)c4c3)o2)CC1 | -0.35
COc1ccc2ncnc(Nc3ccc(OCc4ccccc4)cc3)c2c1 | 0.8
CN(C)C(=O)O[C@H]1CN[C@H](C#Cc2cc3ncnc(Nc4ccc(OCc5cccc(F)c5)c(Cl)c4)c3s2)C1 | 0.82
NS(=O)(=O)c1ccc(NC=C2C(=O)Nc3ccc4ncsc4c32)cc1 | 27.2
CS(=O)(=O)CCNCc1nc(-c2ccc3ncnc(Nc4ccc(OCc5cccc(C(F)(F)F)c5)cc4)c3c2)cs1 | -0.19
CCS(=O)(=O)c1ccc(OC)c(Nc2nccc(N(C)c3ccc4c(C)n[nH]c4c3)n2)c1 | 0.17

SMILES | inhibition [%]
Nc1nccc(-c2c(-c3ccc(F)cc3)ncn2CCCN2CCOCC2)n1 | 2.02
COC(=O)c1ccc2c(c1)C(=Cc1cc(Br)c(O)c(Br)c1)C(=O)N2 | 1.53
COc1cc2ncnc(Nc3ccc4c(cnn4Cc4ccccc4)c3)c2cc1OC | 1.57
O=S(=O)(CCOCc1ccc(-c2ccc3ncnc(Nc4ccc(OCc5cccc(F)c5)c(Cl)c4)c3c2)o1)c1ccccc1 | 0.66
NC(=O)c1sc(-n2cnc3ccccc32)cc1OCc1ccccc1Br | 2.47
NS(=O)(=O)c1cccc(-c2cc3ccncc3cc2OCc2ccccc2)c1 | 3.01
Cc1cc(Cl)cc2c1NC(=O)C2=NNc1ccc(S(N)(=O)=O)cc1 | 1
Oc1cccc(-c2nc(-c3ccccc3)[nH]c2-c2ccncc2)c1 | 0.57
COC(=O)Nc1nc2cc(Oc3ccc(NC(=O)Nc4cccc(Br)c4)cc3)ccc2[nH]1 | 3.41
Nc1nccc(C#Cc2cncnc2Nc2ccc(OCc3cccc(F)c3)c(Cl)c2)n1 | 1.38
O=C1Nc2ccc(-c3cccnc3)cc2C1=Cc1cc(Br)c(O)c(Br)c1 | 1.24
Nc1ccc(C#Cc2cncnc2Nc2ccc(OCc3cccc(F)c3)c(Cl)c2)cc1 | 0.2
NS(=O)(=O)c1cccc(Nc2cc(-c3ccc(F)cc3)n[nH]2)c1 | 1.41
CCS(=O)(=O)c1ccc(OC)c(Nc2ncc(-c3cccc(OC)c3)o2)c1 | 1.39
CCn1c(-c2nonc2N)nc2ccc(F)cc21 | 1.16
O=C1Nc2ccccc2/C1=C/Nc1ccc2[nH]c(=O)[nH]c2c1 | 1.3
CS(=O)(=O)Nc1cccc(-c2ccc3c(NC(=O)C4CC4)n[nH]c3c2)c1 | 1.94
